From the supplement of paper PMC6607015
Structures can show the parent of a compound that is named as a salt.

How the values were obtained:
Settings in all cases: compound concentration in added solution (µM; 5 µl added to 20 µl cells): 10; 18 h
A431 [1] = test: LBPA endosome anti-LBPA integrated intensity (sum per cell), Z-score; higher = more LBPA staining
How it was run: (§1)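 After 18 h on 5 µl of 10 µM compound solution in duplicate 384-well imaging plates, HeLa MZ or A431 cells, seeded at 3,500 per well in 20 µl, were fixed with 4% PFA. They were then labelled with 6C4 anti-LBPA antibody, filipin, propidium iodide and CellTracker green, and four 20× fields were recorded per well. Integrated LBPA or filipin intensity per cell, whole-cell or within LBPA endosomes, came from MetaXpress segmentation and was normalised to Z-scores in AcuityXpress.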

HeLa MZ [2] = test: as above
How it was run: as §1

A431 [3] = test: whole-cell filipin (free cholesterol) integrated intensity, Z-score; higher = more cholesterol staining
How it was run: as §1

HeLa MZ [4] = test: as above
How it was run: as §1

A431 [5] = test: filipin (cholesterol) integrated intensity within LBPA endosomes, Z-score; higher = more cholesterol in LBPA endosomes
How it was run: as §1

HeLa MZ [6] = test: as above
How it was run: as §1

SMILES | LBPA endosome anti-LBPA integrated intensity (z-score) (A431 [1]) | LBPA endosome anti-LBPA integrated intensity (z-score) (HeLa MZ [2]) | whole-cell filipin (z-score) (A431 [3]) | whole-cell filipin (z-score) (HeLa MZ [4]) | filipin (z-score) (A431 [5]) | filipin (z-score) (HeLa MZ [6])
NS(=O)(=O)c1cc2c(cc1Cl)NCNS2(=O)=O [Hydrochlorothiazide] | -0.538 | -1.08 | -0.757 | -0.0813 | -0.476 | -0.419
CC(C(=O)O)c1ccc(-c2ccccc2)c(F)c1 (stereo not given) [Flurbiprofen] | -0.227 | 0.0649 | 0.155 | -0.426 | -0.328 | -0.513
CCC(=O)O[C@@H](O[P@](=O)(CCCCc1ccccc1)CC(=O)N1C[C@H](C2CCCCC2)C[C@H]1C(=O)O)C(C)C [Fosinopril] | -0.177 | -0.153 | -0.025 | 0.0232 | -0.364 | -0.383
CN[C@@H]1[C@H](O)[C@H](NC)[C@H]2O[C@@]3(O)C(=O)C[C@@H](C)O[C@H]3O[C@@H]2[C@H]1O [Spectinomycin dihydrochloride] | -0.507 | -0.585 | -0.388 | -0.158 | -0.451 | -0.309
C#CCN(C)CCCOc1ccc(Cl)cc1Cl [Clorgyline hydrochloride] | -0.292 | 0.155 | -1.09 | -0.252 | -0.435 | -0.359
CS(=O)(=O)Nc1ccc([N+](=O)[O-])cc1Oc1ccccc1 [Nimesulide] | -0.535 | -0.741 | -0.718 | -0.259 | -0.551 | -0.716
O=C(O)c1cn(C2CC2)c2cc(N3CCNCC3)c(F)cc2c1=O [Ciprofloxacin hydrochloride hydrate] | -0.633 | -0.847 | -0.925 | -0.971 | -0.579 | -0.519
CCCCNC(=O)NS(=O)(=O)c1ccc(C)cc1 [Tolbutamide] | -0.288 | 0.292 | -0.409 | -0.426 | -0.47 | -0.503
COc1cc(C(=O)NS(=O)(=O)c2ccccc2C)ccc1Cc1cn(C)c2ccc(NC(=O)OC3CCCC3)cc12 [Zafirlukast] | -0.518 | -0.847 | -0.458 | -0.494 | -0.486 | -0.569
CO[C@@]1(NC(=O)CSCC#N)C(=O)N2C(C(=O)O)=C(CSc3nnnn3C)CS[C@@H]21 [Cefmetazole sodium salt] | -0.329 | 0.139 | -0.215 | -0.0972 | -0.434 | -0.479
CCCCC(=O)O[C@H]1CC[C@H]2[C@@H]3CCc4cc(O)ccc4[C@H]3CC[C@]12C [Estradiol Valerate] | -0.347 | -0.788 | 0.103 | 0.191 | -0.224 | -0.226
CCCC(=O)Nc1ncnc2c1ncn2[C@@H]1O[C@@H]2COP(=O)(O)O[C@H]2[C@H]1OC(=O)CCC [Bucladesine sodium salt] | -0.466 | -0.34 | -0.132 | 0.0614 | -0.405 | -0.372
CN1CCN(C2=Nc3ccccc3Oc3ccc(Cl)cc32)CC1 [Loxapine succinate] | 0.352 | 1.12 | 0.0252 | -0.743 | 0.0734 | -0.11
COc1cc(C)nc(-n2nc(C)cc2OC)n1 [Epirizole] | -0.401 | -0.156 | -0.543 | -1.08 | -0.458 | -0.525
COc1ccc(CN(CCN(C)C)c2ccccn2)cc1 [Pyrilamine maleate] | -0.379 | 0.813 | -0.723 | -0.374 | -0.426 | 0.0714
CN/C(=N\CCSCc1nc[nH]c1C)NC#N [Cimetidine] | -0.436 | -0.604 | -0.5 | -0.3 | -0.458 | -0.409
CC#C[C@]1(O)CC[C@H]2[C@@H]3CCC4=CC(=O)CCC4=C3[C@@H](c3ccc(N(C)C)cc3)C[C@@]21C [Mifepristone] | -0.423 | 0.259 | -0.703 | -0.6 | -0.386 | -0.393
CCCNCC(O)COc1ccccc1C(=O)CCc1ccccc1 (stereo not given) [Propafenone hydrochloride] | 3.53 | 1.93 | 2.04 | 1.83 | 2.65 | 2.28
CN(Cc1cc(Br)cc(Br)c1N)C1CCCCC1 [Bromhexine hydrochloride] | -0.251 | -1.52 | 0.328 | -0.199 | -0.159 | -0.552
O=C(Cn1ccnc1[N+](=O)[O-])NCCO [Etanidazole] | -0.499 | -0.402 | -0.226 | 0.609 | -0.413 | -0.325
C=CC(N)CCC(=O)O (stereo not given) [Vigabatrin] | -0.513 | -0.602 | -1.01 | -0.729 | -0.566 | -0.59
NCCCC(O)(P(=O)(O)O)P(=O)(O)O [Alendronate sodium] | -0.662 | -1.69 | -0.705 | -0.128 | -0.56 | -0.588
CCOC1O[C@H]([C@@H](COCc2ccccc2)OCc2ccccc2)[C@H](OCc2ccccc2)[C@H]1O (stereo not given in full) [Tribenoside] | 0.543 | 2.34 | 0.649 | 1.71 | 0.264 | 0.525

SMILES | LBPA endosome anti-LBPA integrated intensity (z-score) (A431 [1]) | LBPA endosome anti-LBPA integrated intensity (z-score) (HeLa MZ [2]) | whole-cell filipin (z-score) (A431 [3]) | whole-cell filipin (z-score) (HeLa MZ [4]) | filipin (z-score) (A431 [5]) | filipin (z-score) (HeLa MZ [6])
CCCCCCCN(CC)CCCC(O)c1ccc(NS(C)(=O)=O)cc1 (stereo not given) [Ibutilide fumarate] | 0.46 | 1.54 | 0.561 | 0.166 | 0.22 | 0.621
COc1ccccc1N1CCN(CC(O)COc2cccc3ccccc23)CC1 (stereo not given) [Naftopidil dihydrochloride] | 0.776 | 1.7 | 0.857 | 0.537 | 0.575 | 0.742
CCCCOc1ccc(CC(=O)NO)cc1 [Bufexamac] | -0.196 | -0.501 | -0.337 | -0.569 | -0.313 | -0.483
CN1CCN(C(c2ccccc2)c2ccccc2)CC1 [Cyclizine hydrochloride] | -0.35 | 0.424 | -0.0386 | -0.181 | -0.285 | 0.0272
Cc1ncc([N+](=O)[O-])n1CC(O)CCl (stereo not given) [Ornidazole] | -0.468 | -0.445 | -0.79 | -0.699 | -0.356 | -0.454
Cc1cnc(NC(=O)C2=C(O)c3ccccc3S(=O)(=O)N2C)s1 [Meloxicam] | -0.49 | 0.298 | -0.567 | -0.195 | -0.477 | -0.459
CN(C)/N=N/c1[nH]cnc1C(N)=O [Dacarbazine] | -0.547 | -0.605 | -0.746 | -0.976 | -0.487 | -0.668
CN(C)CCC(c1ccccc1)c1ccccn1 (stereo not given) [Pheniramine maleate] | -0.513 | 0.0628 | -0.745 | -0.51 | -0.53 | -0.436
CC1(C)O[C@@H]2[C@@H](CO[C@@]3(COS(N)(=O)=O)OC(C)(C)O[C@@H]23)O1 [Topiramate] | -0.482 | -0.13 | -0.0917 | -0.317 | -0.419 | -0.514
OC(CCCN1CCCCC1)(c1ccccc1)c1ccccc1 [Diphenidol hydrochloride] | -0.218 | 0.517 | -0.613 | -0.594 | -0.133 | -0.0129
CC[C@H](c1ccc(O)cc1)[C@@H](CC)c1ccc(O)cc1 [Hexestrol] | -0.48 | -0.198 | -0.492 | -0.508 | -0.435 | -0.383
CC[C@]12CCCN3CCc4c(n(c5ccccc45)C(=O)C1)[C@@H]32 [Eburnamonine (-)] | -0.525 | -1.3 | -0.836 | -2.15 | -0.422 | -0.458
N=C(N)NC(=N)NCCc1ccccc1 [Phenformin hydrochloride] | -0.459 | 0.0471 | -0.366 | 1.16 | -0.42 | -0.335
Cc1cc(N)c2ccccc2[n+]1CCCCCCCCCC[n+]1c(C)cc(N)c2ccccc21 [Dequalinium dichloride] | -0.351 | 0.0986 | -0.943 | 1.23 | -0.599 | -0.485
O=C(O)c1cc(/N=N/c2ccc(S(=O)(=O)Nc3ccccn3)cc2)ccc1O [Sulfasalazine] | -0.338 | 0.849 | 0.0767 | 1.46 | -0.515 | -0.277
CC1(C)NC(=O)N(c2ccc([N+](=O)[O-])c(C(F)(F)F)c2)C1=O [Nilutamide] | -0.466 | -0.349 | -0.373 | -0.711 | -0.474 | -0.472
CN1CCN(CCCN2c3ccccc3Sc3ccc(C(F)(F)F)cc32)CC1 [Trifluoperazine dihydrochloride] | 1.83 | -0.0806 | -0.826 | 0.153 | 2.06 | 3.01
Cc1cccc(C)c1OCC(C)N (stereo not given) [Mexiletine hydrochloride] | -0.572 | -0.935 | -0.883 | -0.901 | -0.495 | -0.576
CN(C)CCN(Cc1ccccc1)c1ccccn1 [Tripelennamine hydrochloride] | -0.213 | 1.28 | 0.0432 | 0.362 | -0.29 | 0.335
COc1ccc([C@@H]2Sc3ccccc3N(CCN(C)C)C(=O)[C@@H]2OC(C)=O)cc1 [Diltiazem hydrochloride] | -0.508 | 0.314 | -0.778 | -0.456 | -0.362 | -0.144
CCN(CCO)CCCC(C)Nc1ccnc2cc(Cl)ccc12 (stereo not given) [Hydroxychloroquine sulfate] | 0.14 | 1.98 | -0.556 | 0.249 | -0.241 | 0.821
CC(=O)OCC(=O)[C@@]1(O)CC[C@H]2[C@@H]3CCC4=CC(=O)C=C[C@]4(C)[C@@]3(F)[C@@H](O)C[C@@]21C [Isoflupredone acetate] | -0.244 | -0.851 | -0.383 | -0.16 | -0.17 | -0.357
